# Laboratory results taken from PubChem BioAssay (EPA / NIEHS).
# Values joined by “and” are separate entries in the source; they are usually repeats but may differ in a detail not shown here. Equal entries are not always repeated. Inconclusive results are not listed. Active and inactive are the calls of the source. How the source made its calls: active means hit-call score of the fitted dose curve at least 0.9, where 1 is the maximum; inconclusive means response in the unintended direction; inactive means score below 0.9.
# Columns and labels:
# [1] = target: rat Thyrotropin Releasing Hormone Receptor (TRH), Trhr (gene 25570) (UniProt Q01717); experiment: NVS_GPCR_rTRH: NovaScreen (NVS) G Protein-Coupled Receptor Assay for rat Thyrotropin Releasing Hormone Receptor (TRH) (AID 2283329);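 further: hit means lower bound tracer signal versus DMSO baseline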
# rat Thyrotropin Releasing Hormone Receptor (TRH), Trhr (gene 25570), sequence (Q01717 whole entry, looked up): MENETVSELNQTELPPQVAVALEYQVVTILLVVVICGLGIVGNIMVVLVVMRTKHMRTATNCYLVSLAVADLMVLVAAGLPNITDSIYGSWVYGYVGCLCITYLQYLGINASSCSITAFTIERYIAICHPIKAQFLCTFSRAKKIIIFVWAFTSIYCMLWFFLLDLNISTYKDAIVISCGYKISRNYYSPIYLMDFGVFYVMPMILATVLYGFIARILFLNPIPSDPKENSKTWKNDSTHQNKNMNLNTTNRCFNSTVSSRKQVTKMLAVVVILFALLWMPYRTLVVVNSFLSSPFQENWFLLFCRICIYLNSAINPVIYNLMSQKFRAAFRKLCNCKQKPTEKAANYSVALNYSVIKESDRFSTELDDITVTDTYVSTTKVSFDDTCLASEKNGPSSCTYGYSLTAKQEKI
# Procedure, shortened: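 Rat forebrain membranes; radioligand displacement at TRH receptor by filter-based scintillation counting, read 4 h after dosing. Duplicate single-point screen at 25 uM, actives rerun in concentration series; loss of signal relative to DMSO.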
# [2] = target: bovine Gamma-Aminobutyric Acid Type A Receptor BDZ, alpha 1 site (GABARa1), GABRA1 (gene 780973) (UniProt P08219); experiment: NVS_LGIC_bGABARa1: NovaScreen (NVS) Ligand-Gated Ion Channel Assay for bovine Gamma-Aminobutyric Acid Type A Receptor BDZ, alpha 1 site (GABARa1) (AID 2283321)
# bovine Gamma-Aminobutyric Acid Type A Receptor BDZ, alpha 1 site (GABARa1), GABRA1 (gene 780973), sequence (P08219 whole entry, looked up): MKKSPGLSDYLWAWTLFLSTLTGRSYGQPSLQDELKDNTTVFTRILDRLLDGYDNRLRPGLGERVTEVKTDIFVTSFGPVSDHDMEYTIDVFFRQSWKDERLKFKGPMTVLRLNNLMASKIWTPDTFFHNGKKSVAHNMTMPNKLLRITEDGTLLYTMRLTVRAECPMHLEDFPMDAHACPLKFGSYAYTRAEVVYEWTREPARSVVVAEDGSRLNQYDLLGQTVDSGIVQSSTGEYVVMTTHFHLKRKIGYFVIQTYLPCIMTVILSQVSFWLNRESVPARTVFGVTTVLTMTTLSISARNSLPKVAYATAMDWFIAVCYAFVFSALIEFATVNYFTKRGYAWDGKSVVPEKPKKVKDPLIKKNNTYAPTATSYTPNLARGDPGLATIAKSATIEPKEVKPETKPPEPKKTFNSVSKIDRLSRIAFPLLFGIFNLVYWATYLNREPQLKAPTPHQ
# Procedure, shortened: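 Radioligand competition binding on bovine cortical membranes, 0.75 h, filter-based scintillation counting. Primary single concentration 25 uM in duplicate; actives rerun in concentration-response to 50 uM max. Loss of signal fitted versus DMSO.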
# NCBI gene 24521 = experiment: NVS_IC_rKATPCh: NovaScreen (NVS) Ion Channel Assay for rat Potassium Channel, ATP-Sensitive (KATPCh) (AID 2283319)
# Procedure, shortened: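 Rat cortical membranes; radioligand binding at ATP-sensitive K channel site, filter-based scintillation counting 2 h after dosing. Single-point duplicate screen at 25 uM, hits rerun in concentration-response up to 50 uM; loss of signal versus DMSO.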
# [3] = target: human Peripheral-type Benzodiazepine Receptor (PBR), TSPO (gene 706) (UniProt P30536); experiment: NVS_MP_hPBR: NovaScreen (NVS) Membrane Protein Assay for human Peripheral-type Benzodiazepine Receptor (PBR) (AID 2283331);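 further: hits reduce radioligand binding relative to DMSO baseline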
# human Peripheral-type Benzodiazepine Receptor (PBR), TSPO (gene 706), sequence (P30536 whole entry, looked up): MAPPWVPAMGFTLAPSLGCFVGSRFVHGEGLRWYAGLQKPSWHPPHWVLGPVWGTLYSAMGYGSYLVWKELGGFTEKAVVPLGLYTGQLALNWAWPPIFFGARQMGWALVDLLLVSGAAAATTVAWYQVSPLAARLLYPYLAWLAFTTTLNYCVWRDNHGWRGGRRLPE
# Procedure, shortened: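 Human colonic cell membranes were incubated with test chemical for 1 hour; radioligand binding was measured by filter-based scintillation counting. Primary screen ran in duplicate at 25 uM, with actives followed in concentration series; loss of signal versus DMSO baseline.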
# [4] = target: rat Peripheral-type Benzodiazepine Receptor (PBR), Tspo (gene 24230) (UniProt P16257); experiment: NVS_MP_rPBR: NovaScreen (NVS) Membrane Protein Assay for rat Peripheral-type Benzodiazepine Receptor (PBR) (AID 2283335)
# rat Peripheral-type Benzodiazepine Receptor (PBR), Tspo (gene 24230), sequence (P16257 whole entry, looked up): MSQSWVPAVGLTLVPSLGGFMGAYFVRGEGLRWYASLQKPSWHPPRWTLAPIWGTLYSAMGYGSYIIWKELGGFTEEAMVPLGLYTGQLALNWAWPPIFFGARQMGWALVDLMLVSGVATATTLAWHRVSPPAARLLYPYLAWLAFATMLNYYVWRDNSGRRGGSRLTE
# Procedure, shortened: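 Rat kidney membranes; radioligand binding with displacement, filter-based scintillation counting, 1 h incubation. Primary screen in duplicate at 25 uM, actives followed in concentration series; loss of binding vs DMSO.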
# [5] = target: bovine Gamma-Aminobutyric Acid Type A Receptor Agonist (GABAR Agonist), GABRA1 (gene 780973) (UniProt P08219); experiment: NVS_LGIC_bGABAR_Agonist: NovaScreen (NVS) Ligand-Gated Ion Channel Assay for bovine Gamma-Aminobutyric Acid Type A Receptor Agonist (GABAR Agonist) (AID 2283338)
# bovine Gamma-Aminobutyric Acid Type A Receptor Agonist (GABAR Agonist), GABRA1 (gene 780973), sequence (P08219 whole entry, looked up): as the sequence (P08219 whole entry, looked up) above
# Procedure, shortened: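 Radioligand binding to bovine cerebellar membranes in agonist format, read by filter-based scintillation counting after 1 h. Primary screen in duplicate at 25 uM, with actives followed in concentration series. Gain of signal versus DMSO.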
# [6] = target: bovine Gamma-Aminobutyric Acid Type A Receptor BDZ, alpha 5 site (GABARa5), GABRA5 (gene 523515) (UniProt Q08E50); experiment: NVS_LGIC_bGABARa5: NovaScreen (NVS) Ligand-Gated Ion Channel Assay for bovine Gamma-Aminobutyric Acid Type A Receptor BDZ, alpha 5 site (GABARa5) (AID 2283323)
# bovine Gamma-Aminobutyric Acid Type A Receptor BDZ, alpha 5 site (GABARa5), GABRA5 (gene 523515), sequence (Q08E50 whole entry, looked up): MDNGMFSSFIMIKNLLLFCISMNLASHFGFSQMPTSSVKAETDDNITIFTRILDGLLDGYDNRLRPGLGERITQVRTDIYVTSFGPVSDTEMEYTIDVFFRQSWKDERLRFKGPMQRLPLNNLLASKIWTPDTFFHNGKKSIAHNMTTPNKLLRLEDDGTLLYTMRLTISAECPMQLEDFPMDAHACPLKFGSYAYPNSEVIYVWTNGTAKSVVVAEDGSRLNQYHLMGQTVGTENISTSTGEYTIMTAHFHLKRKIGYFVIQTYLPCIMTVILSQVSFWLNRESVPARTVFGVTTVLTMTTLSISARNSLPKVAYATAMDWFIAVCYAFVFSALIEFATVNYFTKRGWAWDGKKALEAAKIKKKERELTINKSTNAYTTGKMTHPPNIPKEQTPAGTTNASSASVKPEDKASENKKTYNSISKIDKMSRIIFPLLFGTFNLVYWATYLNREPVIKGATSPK
# Procedure, shortened: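 Radioligand competitive displacement binding on bovine hippocampal membranes, read 1 hr after dosing by filter-based scintillation counting. Primary screen at 25 uM in duplicate; actives (e.g. ≥30% inhibition) then run in concentration-response up to 50 uM.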
# [7] = target: rat Glutamate, NMDA Agonist Site (GluNMDA), Grin1 (gene 24408) (UniProt P35439); experiment: NVS_LGIC_rGluNMDA_Agonist: NovaScreen (NVS) Ligand-Gated Ion Channel Assay for rat Glutamate, NMDA Agonist Site (GluNMDA) (AID 2283327)
# Procedure, shortened: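 Rat forebrain membranes, radioligand binding in the agonist-site protocol; 1 h after dosing; filter-based scintillation counting. Single-concentration duplicate screen at 25 uM, then concentration-response up to 50 uM for actives; gain-of-signal vs DMSO.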
# [8] = target: rat Gamma-Aminobutyric Acid Type A Receptor, Non-Selective (GABAR-NonSelective), Gabra1 (gene 29705) (UniProt P62813); experiment: NVS_LGIC_rGABAR_NonSelective: NovaScreen (NVS) Ligand-Gated Ion Channel Assay for rat Gamma-Aminobutyric Acid Type A Receptor, Non-Selective (GABAR-NonSelective) (AID 2283326)
# rat Gamma-Aminobutyric Acid Type A Receptor, Non-Selective (GABAR-NonSelective), Gabra1 (gene 29705), sequence (P62813 whole entry, looked up): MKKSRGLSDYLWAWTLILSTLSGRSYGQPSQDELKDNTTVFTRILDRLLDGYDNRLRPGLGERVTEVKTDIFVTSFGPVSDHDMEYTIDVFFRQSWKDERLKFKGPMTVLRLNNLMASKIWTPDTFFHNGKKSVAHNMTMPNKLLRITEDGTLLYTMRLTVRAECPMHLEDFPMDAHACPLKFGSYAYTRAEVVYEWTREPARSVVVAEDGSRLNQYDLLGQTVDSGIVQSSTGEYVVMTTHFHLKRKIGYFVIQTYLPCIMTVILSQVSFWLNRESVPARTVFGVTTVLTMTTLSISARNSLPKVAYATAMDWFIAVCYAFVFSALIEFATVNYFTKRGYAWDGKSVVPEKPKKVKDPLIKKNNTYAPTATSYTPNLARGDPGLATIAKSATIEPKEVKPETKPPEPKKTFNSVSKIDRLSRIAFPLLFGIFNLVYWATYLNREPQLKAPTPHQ
# Procedure, shortened: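 Radioligand displacement on rat whole-brain extract, 1 h, filter scintillation readout; signal loss fitted versus DMSO. Primary screen in duplicate at 25 uM; hits (e.g. ≥30% inhibition) retested in concentration-response up to 50 uM.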
# [9] = NVS_IC_rCaDHPRCh_L: NovaScreen (NVS) Ion Channel Assay for rat Calcium Channel, Type L, Dihydropyridine Site (CaDHPRCh_L) (AID 2283320)
# Procedure, shortened: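 Radioligand binding to dihydropyridine site on rat cortical membranes, filter-based scintillation counting, 1 h after dosing. Screened in duplicate at 25 uM; actives rerun in concentration-response up to 50 uM. Loss of signal versus DMSO baseline.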
# [10] = target: Sodium channel protein type 1 subunit alpha (Rattus norvegicus) (UniProt P04774); experiment: NVS_IC_rNaCh_site2: NovaScreen (NVS) Ion Channel Assay for rat Sodium Channel, Site 2 (NaCh) (AID 2283322);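 further: hit means loss of radioligand binding signal relative to DMSO so AC50 marks displacement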
# Procedure, shortened: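 Membranes: rat forebrain. Format: competitive radioligand displacement, filter separation, scintillation readout, 1 h exposure. Primary screen in duplicate at 25 uM; actives retested in concentration series.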
# [11] = target: Voltage-gated inwardly rectifying potassium channel KCNH2 (Homo sapiens) (UniProt Q12809); experiment: NVS_IC_hKhERGCh: NovaScreen (NVS) Ion Channel Assay for human Potassium Channel ERG (KhERGCh) (AID 2283333)
# Voltage-gated inwardly rectifying potassium channel KCNH2 (Homo sapiens), sequence (Q12809 whole entry, looked up): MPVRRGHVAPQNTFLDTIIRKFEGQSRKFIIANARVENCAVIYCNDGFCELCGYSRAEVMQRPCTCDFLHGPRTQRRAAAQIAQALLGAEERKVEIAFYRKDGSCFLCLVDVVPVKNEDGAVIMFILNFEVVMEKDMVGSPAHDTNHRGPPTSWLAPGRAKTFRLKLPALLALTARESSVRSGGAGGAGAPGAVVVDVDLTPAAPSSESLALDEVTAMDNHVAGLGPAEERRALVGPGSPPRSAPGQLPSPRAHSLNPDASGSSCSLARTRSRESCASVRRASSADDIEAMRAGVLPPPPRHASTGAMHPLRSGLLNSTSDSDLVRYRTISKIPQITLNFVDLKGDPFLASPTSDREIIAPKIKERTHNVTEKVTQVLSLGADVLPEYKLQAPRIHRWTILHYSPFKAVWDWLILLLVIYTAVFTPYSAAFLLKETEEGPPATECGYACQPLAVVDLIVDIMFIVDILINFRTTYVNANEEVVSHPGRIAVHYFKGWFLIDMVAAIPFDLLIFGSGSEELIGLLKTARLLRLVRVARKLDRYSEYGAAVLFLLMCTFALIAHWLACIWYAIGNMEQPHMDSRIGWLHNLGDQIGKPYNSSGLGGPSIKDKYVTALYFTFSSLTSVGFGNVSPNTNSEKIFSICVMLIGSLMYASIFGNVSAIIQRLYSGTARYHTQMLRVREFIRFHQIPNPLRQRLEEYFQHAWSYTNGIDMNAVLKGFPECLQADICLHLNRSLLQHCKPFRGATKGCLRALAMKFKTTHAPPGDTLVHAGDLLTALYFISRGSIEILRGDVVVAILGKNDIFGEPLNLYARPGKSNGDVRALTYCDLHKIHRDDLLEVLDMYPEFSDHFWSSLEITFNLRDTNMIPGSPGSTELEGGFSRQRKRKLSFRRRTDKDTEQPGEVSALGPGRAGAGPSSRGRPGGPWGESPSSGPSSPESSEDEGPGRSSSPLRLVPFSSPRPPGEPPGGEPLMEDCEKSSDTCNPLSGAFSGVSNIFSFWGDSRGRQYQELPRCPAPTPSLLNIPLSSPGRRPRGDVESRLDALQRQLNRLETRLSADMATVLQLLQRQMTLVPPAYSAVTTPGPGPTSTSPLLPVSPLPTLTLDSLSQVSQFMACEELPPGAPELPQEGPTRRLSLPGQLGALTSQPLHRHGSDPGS
# Procedure, shortened: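 Cell-free radioligand competition binding on hERG protein extracted from CHO cells, read by filter-based scintillation counting 0.75 h after dosing. Primary screen at 25 uM in duplicate, actives followed in concentration series. Signal loss fitted versus DMSO.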
# [12] = NVS_IC_rCaBTZCHL: NovaScreen (NVS) Ion Channel Assay for Calcium Channel, Type L, Benzothiazepine Site (CaBTZCHL) (AID 2283337)
# Procedure, shortened: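 Radioligand displacement at the benzothiazepine site using rat cortical membranes; bound label measured by filtration and scintillation counting 1.5 h after dosing. Single-point 25 uM in duplicate, then concentration series; DMSO baseline.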
# [13] = target: rat Glutamate, AMPA Site (AMPA), Gria1 (gene 50592) (UniProt P19490); experiment: NVS_LGIC_rAMPA: NovaScreen (NVS) Ligand-Gated Ion Channel Assay for rat Glutamate, AMPA Site (AMPA) (AID 2283324)
# rat Glutamate, AMPA Site (AMPA), Gria1 (gene 50592), sequence (P19490 whole entry, looked up): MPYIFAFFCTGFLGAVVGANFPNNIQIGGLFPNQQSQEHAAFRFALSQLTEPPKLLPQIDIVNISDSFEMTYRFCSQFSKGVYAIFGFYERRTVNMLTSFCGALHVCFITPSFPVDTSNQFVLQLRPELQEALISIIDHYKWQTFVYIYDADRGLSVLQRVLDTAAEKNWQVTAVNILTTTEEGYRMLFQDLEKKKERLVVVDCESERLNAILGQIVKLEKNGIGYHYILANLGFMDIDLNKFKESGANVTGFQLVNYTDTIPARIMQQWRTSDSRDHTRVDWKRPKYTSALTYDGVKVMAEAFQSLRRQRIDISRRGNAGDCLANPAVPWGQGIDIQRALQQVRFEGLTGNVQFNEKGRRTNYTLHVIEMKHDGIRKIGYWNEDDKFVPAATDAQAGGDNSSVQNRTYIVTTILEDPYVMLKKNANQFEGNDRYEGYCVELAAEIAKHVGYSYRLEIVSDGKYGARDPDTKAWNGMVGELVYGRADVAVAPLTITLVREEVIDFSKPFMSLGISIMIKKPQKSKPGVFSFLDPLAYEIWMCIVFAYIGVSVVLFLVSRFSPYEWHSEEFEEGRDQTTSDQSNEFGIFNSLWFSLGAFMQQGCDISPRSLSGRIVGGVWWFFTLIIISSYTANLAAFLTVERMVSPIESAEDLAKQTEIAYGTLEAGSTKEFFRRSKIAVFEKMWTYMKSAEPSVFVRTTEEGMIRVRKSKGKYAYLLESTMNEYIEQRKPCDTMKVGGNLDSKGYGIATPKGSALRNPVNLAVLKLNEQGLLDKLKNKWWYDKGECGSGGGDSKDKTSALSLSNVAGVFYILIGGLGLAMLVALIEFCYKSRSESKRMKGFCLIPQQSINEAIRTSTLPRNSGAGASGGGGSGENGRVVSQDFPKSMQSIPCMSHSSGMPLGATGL
# Procedure, shortened: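 Rat forebrain membranes; radioligand binding read 1 h after dosing by filtration and scintillation counting. Duplicate single-point screen at 25 uM, then concentration-response to 50 uM for threshold hits (e.g. 30% inhibition); loss of signal vs DMSO.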
# [14] = target: rat Glutamate, MK-801 Agonist Site (GluNMDA_MK801), Grin1 (gene 24408) (UniProt P35439); experiment: NVS_LGIC_rGluNMDA_MK801_Agonist: NovaScreen (NVS) Ligand-Gated Ion Channel Assay for rat Glutamate, MK-801 Agonist Site (GluNMDA_MK801) (AID 2283340)
# Procedure, shortened: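 Radioligand binding at MK-801 site in rat forebrain membranes, 1.5 h incubation, filter-based scintillation counting. Initially 25 uM in duplicate; actives then run in concentration-response up to 50 uM, fitted for gain of signal versus DMSO.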
smiles,measurement,setting,value
N#Cc1nn(-c2c(Cl)cc(C(F)(F)F)cc2Cl)c(N)c1S(=O)C(F)(F)F (stereo not given),outcome,[1],inactive
COc1nc(C)nc(NC(=O)NS(=O)(=O)c2ccccc2Cl)n1,outcome,[2],inactive
CCCCNC(=O)OCC#CI,AC50,NCBI gene 24521,9.23 µM (active) and 12.3 µM (active)
same,AC50,[3],38.2 µM (active) and 41.3 µM (active)
same,AC50,[4],12.8 µM (active) and 10.7 µM (active)
same,outcome,[5],inactive
N#CC(CCc1ccc(Cl)cc1)(Cn1cncn1)c1ccccc1 (stereo not given),outcome,[6],inactive
COc1nc(C)nc(NC(=O)NS(=O)(=O)c2ccccc2CCC(F)(F)F)n1,outcome,[7],inactive
C=CCC1=C(C)C(OC(=O)C2C(C=C(C)C)C2(C)C)CC1=O (stereo not given),AC50,[8],7.41 µM (active) and 66.1 nM (active)
same,outcome,[3],inactive
same,outcome,[4],inactive
OC(c1ccc(Cl)cc1)(c1cncnc1)c1ccccc1Cl (stereo not given),AC50,[9],19 µM (active)
same,AC50,[10],5.79 µM (active)
same,outcome,[1],inactive
same,outcome,[3],inactive
same,outcome,[11],inactive
same,AC50,[4],4.89 µM (active)
same,outcome,[12],inactive
CCCCC(CC)COC(=O)c1ccccc1C(=O)OCC(CC)CCCC (stereo not given),outcome,[7],inactive
same,AC50,[3],8.75 µM (active)
same,AC50,[4],15.6 µM (active)
CCCCOC(=O)c1ccccc1C(=O)OCCCC,AC50,[6],32.5 µM (active) and 19.3 µM (active)
same,AC50,[3],22.1 µM (active) [middle of 5 runs]
same,AC50,[4],13.4 µM (active) and 15.5 µM (active)
same,outcome,[5],inactive
COc1ccc(C(c2ccc(OC)cc2)C(Cl)(Cl)Cl)cc1,outcome,[9],inactive
same,outcome,[6],inactive
same,outcome,[13],inactive
same,outcome,[3],inactive
same,outcome,[4],inactive
C=CCC1=C(C)[C@@H](OC(=O)[C@@H]2[C@@H](C=C(C)C)C2(C)C)CC1=O,outcome,[8],inactive
same,AC50,[3],25 µM (active)
same,AC50,[4],37.7 µM (active)
Oc1ccccc1-c1ccccc1,outcome,[10],inactive
same,outcome,[1],inactive
same,outcome,[3],inactive
same,outcome,[4],inactive
CNC(=S)S,outcome,[13],inactive
same,outcome,[1],inactive
same,outcome,[3],inactive
same,outcome,[4],inactive
same,outcome,[14],inactive
C#CCOS(=O)OC1CCCCC1Oc1ccc(C(C)(C)C)cc1 (stereo not given),AC50,[9],37.4 µM (active)
same,AC50,[3],18.2 µM (active)
same,AC50,[4],14.5 µM (active)
